Experimental findings from PubChem BioAssay (NCI) are described below.

Test systems include NCI-H23 lung; NCI-H226 lung; NCI-H322M lung; HOP-62 NSCLC; NCI-H460 lung; HOP-92 NSCLC; NCI-H522 lung; A549/ATCC NSCLC; 786-0 renal; COLO 205 colon; DU-145 prostate; K-562 leukemia; MALME-3M melanoma; MDA-MB-231 breast; RXF 393 renal; SF-268 CNS; SF-295 CNS; SF-539 CNS; UACC-257 melanoma; M14 melanoma.
Common to all, as to test: NCI-60 one-dose screen, 48 h (100 = growth as untreated, 0 = no growth, -100 = all killed)
Common to all, as to conditions: 10 µM unless noted

This is part of a sample that, as a whole, favours compounds with a hit. Of some 83,000 tested, about 20% had one in any assay.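 Note: values are percent growth. 100 is the growth of untreated cells, values between 100 and 0 indicate rising inhibition; between -100 and 0 indicates cell death.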 Values without a mark were called inactive. Calls of active or inactive are those of the source. Rule for the calls: active = growth percent below 10; inactive = the rest.

On to `COc1ccc(-c2cc(=O)oc3ccc(Cl)cc23)cc1F`, for which the growth in the assay with NCI-H23 lung was 18.1%; in the assay with NCI-H226 lung, 49.1%; with NCI-H322M lung it was 46.9%; in the assay with HOP-62 NSCLC, 20.8%; in the assay with NCI-H460 lung, 7.67% (active); in the assay with HOP-92 NSCLC, 33.6%. Besides, the growth with NCI-H522 lung was -27.8% (active); with A549/ATCC NSCLC, 10.8%; with 786-0 renal, 25%; in the assay on COLO 205 colon, -26.4% (active); with DU-145 prostate, 14.7%; with K-562 leukemia, 7.21% (active). For the same compound, the growth is 103% in the assay on MALME-3M melanoma; 21.8% in the assay with MDA-MB-231 breast; 38.7% with RXF 393 renal; 26.2% in the assay with SF-268 CNS; 20.4% in the assay with SF-295 CNS; -2.9% (active) with SF-539 CNS. Further, the growth with UACC-257 melanoma was 47.3%; in the assay with M14 melanoma, 15.3%.
In the case of `Cc1cccc(C)c1NC(=O)CSC(=S)N1CCCCC1`, the growth was 88.7% in the assay on NCI-H23 lung; 109% in the assay on NCI-H226 lung; 82.7% with NCI-H322M lung; 107% with HOP-62 NSCLC; 106% in the assay on NCI-H460 lung; 107% with HOP-92 NSCLC. The growth was 92% in the assay on NCI-H522 lung; 101% with A549/ATCC NSCLC; 92.6% in the assay on 786-0 renal; 109% with COLO 205 colon; 108% in the assay with DU-145 prostate; 87.5% in the assay with K-562 leukemia. Also, the growth was 88.4% in the assay with MALME-3M melanoma; 119% with MDA-MB-231 breast; 111% in the assay on RXF 393 renal; 96% in the assay with SF-268 CNS; 101% in the assay on SF-295 CNS; 99.5% with SF-539 CNS. Also, the growth with UACC-257 melanoma and in the assay with M14 melanoma was 102% in each case.
Consider `CCN(CC)c1ccc(/C=C/c2cc(C)c3ccccc3n2)cc1`, for which the growth is 64% with NCI-H23 lung; 61.1% in the assay on NCI-H226 lung; 101% in the assay on NCI-H322M lung; 46.7% with HOP-62 NSCLC; 43% in the assay on NCI-H460 lung; 82.2% in the assay with HOP-92 NSCLC. In addition, the growth in the assay with NCI-H522 lung was 31.3%; in the assay on A549/ATCC NSCLC, 53.9%; in the assay with 786-0 renal it was 94.6%; in the assay with COLO 205 colon it was 24.7%; in the assay on DU-145 prostate, 94.2%; with K-562 leukemia, 25.3%. Besides, the growth in the assay on MALME-3M melanoma is 59.4%; with MDA-MB-231 breast it was 42.4%; in the assay with RXF 393 renal it was 13.2%; in the assay on SF-268 CNS, 82.5%; with SF-295 CNS, 41.5%; with SF-539 CNS, 48.4%. Further, the values for the growth in the assay with UACC-257 melanoma and in the assay on M14 melanoma were 60.5% and 38.2%, respectively.
As to `O=c1[nH]ncc(Br)c1Br`, the growth in the assay with NCI-H23 lung is -57% (active); in the assay with NCI-H226 lung, 112%; in the assay on NCI-H322M lung, 94.7%; in the assay with HOP-62 NSCLC, 90.2%; in the assay with NCI-H460 lung, 65.9%; in the assay with HOP-92 NSCLC it was 62.3%. Further, the growth with NCI-H522 lung is -41.3% (active); with A549/ATCC NSCLC, 69.3%; in the assay on 786-0 renal it was 71.6%; with COLO 205 colon, 22.4%; in the assay with DU-145 prostate it was 54.4%; in the assay on K-562 leukemia, 3.3% (active). The growth in the assay with MALME-3M melanoma is -7.27% (active); in the assay on MDA-MB-231 breast, 28.7%; in the assay on RXF 393 renal it was -85.5% (active); with SF-268 CNS, -18.3% (active); in the assay on SF-295 CNS, 102%; in the assay on SF-539 CNS it was 93.5%. Moreover, the growth in the assay on UACC-257 melanoma was -36.7% (active); with M14 melanoma, -84.8% (active).
As to `Fc1ccc(Nc2ccc3c(OCCCN4CCOCC4)cccc3n2)cc1F`, the growth with NCI-H23 lung is 79%; with NCI-H226 lung it was 64.6%; with NCI-H322M lung it was 73.3%; in the assay with HOP-62 NSCLC it was 89.6%; in the assay on NCI-H460 lung, 55.7%; with HOP-92 NSCLC it was 63.9%. Moreover, the growth in the assay on NCI-H522 lung was 83.8%; in the assay with A549/ATCC NSCLC, 75.4%; in the assay on 786-0 renal, 74%; in the assay with COLO 205 colon, -7.44% (active); in the assay with DU-145 prostate, 76.9%; in the assay with K-562 leukemia, 1.64% (active). Also, the growth in the assay on MALME-3M melanoma is 70.3%; with MDA-MB-231 breast, 29.8%; in the assay on RXF 393 renal, 80.5%; with SF-268 CNS it was 71.3%; with SF-295 CNS, 78.3%; in the assay on SF-539 CNS it was 52.2%. The growth in the assay on UACC-257 melanoma is 94%; in the assay on M14 melanoma, 69.2%.
Consider `O=C1/C(=C\c2ccco2)SC(=S)N1CCc1ccc(O)cc1`, for which the growth in the assay with NCI-H23 lung is 101%; with NCI-H226 lung, 101%; in the assay with NCI-H322M lung, 90.6%; with HOP-62 NSCLC it was 98.1%; in the assay with NCI-H460 lung it was 106%; in the assay with HOP-92 NSCLC, 61.2%. The growth was 68.9% with NCI-H522 lung; 99.7% in the assay on A549/ATCC NSCLC; 99.4% in the assay with 786-0 renal; 126% in the assay with COLO 205 colon; 67.8% in the assay on DU-145 prostate; 84.8% in the assay with K-562 leukemia. Also, the growth in the assay on MALME-3M melanoma is 82%; with MDA-MB-231 breast, 80.5%; with RXF 393 renal, 98.3%; in the assay on SF-268 CNS it was 94.8%; with SF-295 CNS, 105%; in the assay with SF-539 CNS, 88.5%. The values for the growth with UACC-257 melanoma and with M14 melanoma were 90.1% and 96%, respectively.
On to `CC[C@H](CC[C@@H](C)[C@H]1CC[C@H]2[C@@H]3/C(=C/c4cccnc4)C(=O)C4=CC(=O)CC[C@]4(C)[C@H]3CC[C@]12C)C(C)C`, for which the growth with NCI-H23 lung is 69.3%; with NCI-H226 lung, 87.5%; in the assay with NCI-H322M lung, 98.4%; with HOP-62 NSCLC it was 99.2%; with NCI-H460 lung it was 98.5%; in the assay on HOP-92 NSCLC, 81.6%. For the same compound, the growth in the assay with NCI-H522 lung was 91%; with A549/ATCC NSCLC, 54.4%; in the assay with 786-0 renal it was 105%; in the assay on COLO 205 colon, 113%; with DU-145 prostate it was 103%; with K-562 leukemia, 76.4%. Moreover, the growth with MALME-3M melanoma was 97.6%; with MDA-MB-231 breast, 95.2%; with RXF 393 renal, 91.2%; in the assay on SF-268 CNS it was 103%; with SF-295 CNS it was 86.5%; in the assay on SF-539 CNS it was 105%. Further, the growth was 87.8% with UACC-257 melanoma and 88% with M14 melanoma.
